Assay results: paper PMC11574364

Key:
Experiment in all cases: protein domain microarray probed with biotinylated miRNA; Domain array: 20 mM Tris-HCl pH 7.4, 200 mM KCl, 0.2 mM EDTA, 0.05% NP40, 2 ug/ul heparin, overnight 4 C. ORF array: PBS pH 7.0 with RNase inhibitor, 100 ng RNA; high values mean tight binding
Conditions in all cases: ssRNA
RBMXL3 = RBMXL3 (Homo sapiens, UniProt Q8N7X1)
ROD1(3-4) = ROD1(3-4) (Homo sapiens, UniProt O95758)
PSPC1 = molecular target: T1, PSPC1 (Homo sapiens, UniProt Q8WXF1)
T1 sequence: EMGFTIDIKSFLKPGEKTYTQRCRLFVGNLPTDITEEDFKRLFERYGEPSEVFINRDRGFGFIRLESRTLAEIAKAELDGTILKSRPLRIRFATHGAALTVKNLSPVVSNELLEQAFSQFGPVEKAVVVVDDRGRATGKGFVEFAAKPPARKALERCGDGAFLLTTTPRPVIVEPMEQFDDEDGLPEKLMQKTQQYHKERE

TDRD10 = molecular target: T2, TDRD10 (Homo sapiens, UniProt Q5VZ19)
T2 sequence: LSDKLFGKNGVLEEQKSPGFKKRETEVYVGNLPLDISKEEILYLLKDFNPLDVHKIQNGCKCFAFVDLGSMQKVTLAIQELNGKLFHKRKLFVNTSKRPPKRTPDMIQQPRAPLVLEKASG

MASK-BP3 = molecular target: T3, MASK-BP3 (Homo sapiens, UniProt Q8IWZ3)
T3 sequence: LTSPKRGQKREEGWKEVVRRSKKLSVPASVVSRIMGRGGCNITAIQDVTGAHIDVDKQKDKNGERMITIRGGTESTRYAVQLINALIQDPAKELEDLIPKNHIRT

TRA2A = molecular target: T4, TRA2A (Homo sapiens, UniProt Q13595)
T4 sequence: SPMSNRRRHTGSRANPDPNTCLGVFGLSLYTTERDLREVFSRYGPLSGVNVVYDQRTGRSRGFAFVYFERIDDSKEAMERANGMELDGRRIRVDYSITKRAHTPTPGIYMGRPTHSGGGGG

SFRS7 = molecular target: T5, SFRS7 (Homo sapiens, UniProt Q16629)
T5 sequence: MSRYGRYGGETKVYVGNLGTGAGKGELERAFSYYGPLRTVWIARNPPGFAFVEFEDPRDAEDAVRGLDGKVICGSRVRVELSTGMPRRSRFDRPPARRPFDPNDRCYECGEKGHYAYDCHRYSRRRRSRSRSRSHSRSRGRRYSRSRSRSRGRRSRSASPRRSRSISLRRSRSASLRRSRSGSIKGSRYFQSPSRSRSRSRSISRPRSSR

snRNP 70 = snRNP 70 (Homo sapiens, UniProt P08621)
snRNP 70, sequence (P08621 80-205): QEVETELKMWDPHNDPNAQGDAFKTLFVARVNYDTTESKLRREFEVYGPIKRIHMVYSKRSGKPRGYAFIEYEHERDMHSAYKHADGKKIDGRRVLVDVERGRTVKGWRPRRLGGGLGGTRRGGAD

SRRP35 = SRRP35 (Homo sapiens, UniProt Q8WXF0)
SRRP35, sequence (Q8WXF0 1-120): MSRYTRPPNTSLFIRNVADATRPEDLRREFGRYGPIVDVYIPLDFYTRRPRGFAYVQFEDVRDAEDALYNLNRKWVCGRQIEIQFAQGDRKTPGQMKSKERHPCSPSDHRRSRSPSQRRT

RDBP = RDBP (Homo sapiens, UniProt P18615)
RDBP, sequence (P18615 240-355): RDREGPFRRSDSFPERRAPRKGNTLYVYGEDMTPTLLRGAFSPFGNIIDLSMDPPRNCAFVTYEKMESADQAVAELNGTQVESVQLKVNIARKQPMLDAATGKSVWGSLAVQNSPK

hnRNP K(3) = hnRNP K(3) (Homo sapiens, UniProt P61978)
hnRNP K(3), sequence (P61978 369-463): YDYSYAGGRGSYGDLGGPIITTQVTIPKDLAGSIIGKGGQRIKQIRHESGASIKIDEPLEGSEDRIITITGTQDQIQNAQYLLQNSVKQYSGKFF

RBM35A = molecular target: T6, RBM35A (Homo sapiens, UniProt Q6NXG1)
T6 sequence: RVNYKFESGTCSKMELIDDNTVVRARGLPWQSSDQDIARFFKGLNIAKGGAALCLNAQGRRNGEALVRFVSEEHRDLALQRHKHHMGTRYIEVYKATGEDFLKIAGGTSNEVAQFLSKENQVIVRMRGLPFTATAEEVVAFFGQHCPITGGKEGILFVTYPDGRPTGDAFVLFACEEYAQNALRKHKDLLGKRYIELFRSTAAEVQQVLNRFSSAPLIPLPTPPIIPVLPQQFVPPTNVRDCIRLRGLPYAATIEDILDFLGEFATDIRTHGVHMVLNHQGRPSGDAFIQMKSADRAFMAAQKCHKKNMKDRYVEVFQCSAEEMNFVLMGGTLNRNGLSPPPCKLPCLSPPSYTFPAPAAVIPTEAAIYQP

RKHD2(1-2) = molecular target: T7, RKHD2(1-2) (Homo sapiens, UniProt Q5U5Q3)
T7 sequence: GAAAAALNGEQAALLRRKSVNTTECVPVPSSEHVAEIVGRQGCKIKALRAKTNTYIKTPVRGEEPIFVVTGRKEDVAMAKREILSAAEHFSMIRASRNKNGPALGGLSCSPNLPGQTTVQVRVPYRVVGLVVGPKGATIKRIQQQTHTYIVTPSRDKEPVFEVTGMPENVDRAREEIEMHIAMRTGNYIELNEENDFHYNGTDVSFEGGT

RBM35B = molecular target: T8, RBM35B (Homo sapiens, UniProt Q9H6T0)
T8 sequence: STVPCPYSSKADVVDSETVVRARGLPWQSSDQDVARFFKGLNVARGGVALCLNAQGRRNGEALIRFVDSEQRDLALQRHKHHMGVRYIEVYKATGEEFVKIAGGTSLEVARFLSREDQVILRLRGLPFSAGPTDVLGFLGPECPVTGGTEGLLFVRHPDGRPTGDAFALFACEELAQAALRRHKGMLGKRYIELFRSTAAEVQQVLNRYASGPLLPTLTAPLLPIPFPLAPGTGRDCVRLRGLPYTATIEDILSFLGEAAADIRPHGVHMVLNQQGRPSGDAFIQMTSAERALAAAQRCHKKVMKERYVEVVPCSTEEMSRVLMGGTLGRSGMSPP

TAF15 = TAF15 (Homo sapiens, UniProt Q92804)
TAF15, sequence (Q92804 215-340): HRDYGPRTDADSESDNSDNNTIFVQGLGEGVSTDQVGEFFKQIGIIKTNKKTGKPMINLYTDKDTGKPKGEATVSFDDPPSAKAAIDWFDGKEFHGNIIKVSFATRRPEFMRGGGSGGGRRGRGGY

RBM6 = molecular target: T9, RBM6 (Homo sapiens, UniProt P78332)
T9 sequence: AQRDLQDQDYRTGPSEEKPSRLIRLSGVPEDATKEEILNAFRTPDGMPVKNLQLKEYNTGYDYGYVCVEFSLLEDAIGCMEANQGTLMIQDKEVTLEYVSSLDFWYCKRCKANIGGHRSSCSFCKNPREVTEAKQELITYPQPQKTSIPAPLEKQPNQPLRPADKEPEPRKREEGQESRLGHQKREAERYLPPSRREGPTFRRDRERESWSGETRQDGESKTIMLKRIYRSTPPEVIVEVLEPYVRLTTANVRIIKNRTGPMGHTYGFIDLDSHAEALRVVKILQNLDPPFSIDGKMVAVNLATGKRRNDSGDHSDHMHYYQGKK

RBM23 = molecular target: T10, RBM23 (Homo sapiens, UniProt Q86U06)
T10 sequence: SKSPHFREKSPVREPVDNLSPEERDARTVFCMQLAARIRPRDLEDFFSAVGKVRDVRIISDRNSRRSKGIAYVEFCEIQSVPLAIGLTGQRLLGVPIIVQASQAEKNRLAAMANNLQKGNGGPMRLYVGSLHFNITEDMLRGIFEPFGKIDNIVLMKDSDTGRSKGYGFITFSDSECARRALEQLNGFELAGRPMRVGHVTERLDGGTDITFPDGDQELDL

KHDRBS2 = molecular target: T11, KHDRBS2 (Homo sapiens, UniProt Q5VWX1)
T11 sequence: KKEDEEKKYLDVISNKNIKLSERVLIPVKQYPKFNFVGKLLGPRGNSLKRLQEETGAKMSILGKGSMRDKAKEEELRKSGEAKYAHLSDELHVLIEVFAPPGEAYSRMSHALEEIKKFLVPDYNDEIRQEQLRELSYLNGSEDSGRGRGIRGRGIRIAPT

RBM12B(1-3) = molecular target: T12, RBM12B(1-3) (Homo sapiens, UniProt Q8IXT5)
T12 sequence: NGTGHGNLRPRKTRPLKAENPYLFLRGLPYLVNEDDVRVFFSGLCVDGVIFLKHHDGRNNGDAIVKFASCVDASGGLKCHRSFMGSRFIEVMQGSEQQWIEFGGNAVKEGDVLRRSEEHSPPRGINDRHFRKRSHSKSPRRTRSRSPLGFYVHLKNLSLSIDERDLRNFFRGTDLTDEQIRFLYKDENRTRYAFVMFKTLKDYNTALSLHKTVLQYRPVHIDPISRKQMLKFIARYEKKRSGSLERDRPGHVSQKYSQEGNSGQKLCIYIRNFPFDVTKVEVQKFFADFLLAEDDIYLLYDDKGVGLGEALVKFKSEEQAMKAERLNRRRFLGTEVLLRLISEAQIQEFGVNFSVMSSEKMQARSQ

RED1(2)/ADARB1 = RED1(2)/ADARB1 (Homo sapiens, UniProt P78563)

RBMXL3, sequence (Q8N7X1 1-110): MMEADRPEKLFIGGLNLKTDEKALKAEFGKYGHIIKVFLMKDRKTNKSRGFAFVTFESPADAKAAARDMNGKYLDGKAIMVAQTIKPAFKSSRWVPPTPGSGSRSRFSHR
ROD1(3-4), sequence (O95758 340-552): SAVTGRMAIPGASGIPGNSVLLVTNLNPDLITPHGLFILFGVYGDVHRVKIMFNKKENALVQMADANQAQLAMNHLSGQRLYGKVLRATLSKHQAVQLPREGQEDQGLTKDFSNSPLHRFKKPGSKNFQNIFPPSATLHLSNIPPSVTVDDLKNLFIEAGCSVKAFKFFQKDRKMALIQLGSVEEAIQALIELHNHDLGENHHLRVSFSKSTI

| Sequence | binding signal (RBMXL3) [fluorescence intensity] | binding signal (ROD1(3-4)) [fluorescence intensity] | binding signal (PSPC1) [fluorescence intensity] | binding signal (TDRD10) [fluorescence intensity] | binding signal (MASK-BP3) [fluorescence intensity] | binding signal (TRA2A) [fluorescence intensity] | binding signal (SFRS7) [fluorescence intensity] | binding signal (snRNP 70) [fluorescence intensity] | binding signal (SRRP35) [fluorescence intensity] | binding signal (RDBP) [fluorescence intensity] | binding signal (hnRNP K(3)) [fluorescence intensity] | binding signal (RBM35A) [fluorescence intensity] | binding signal (RKHD2(1-2)) [fluorescence intensity] | binding signal (RBM35B) [fluorescence intensity] | binding signal (TAF15) [fluorescence intensity] | binding signal (RBM6) [fluorescence intensity] | binding signal (RBM23) [fluorescence intensity] | binding signal (KHDRBS2) [fluorescence intensity] | binding signal (RBM12B(1-3)) [fluorescence intensity] | binding signal (RED1(2)/ADARB1) [fluorescence intensity] |
| --- | --- | --- | --- | --- | --- | --- | --- | --- | --- | --- | --- | --- | --- | --- | --- | --- | --- | --- | --- | --- |
| UGAGGUAGUAGGUUGUAUGGUU | 1320 ± 44.2 | 385 ± 82.6 | 26.1 ± 0.75 | 161 ± 58.1 | 71.6 ± 1.19 | 311 ± 4.77 | 2173 ± 16.3 | 1010 ± 40.3 | 570 ± 27.1 | 52.2 ± 3.22 | 199 ± 15.1 | 1320 ± 26.9 | 733 ± 12 | 193.1 ± 0.566 | 588 ± 28.9 | 550 ± 31 | 843 ± 102 | 842 ± 171 | 324 ± 46.5 | 87.6 ± 3.8 |
| UGAGGUAGUAGGUUGUAUAGUU | 500 ± 52.7 | 92.7 ± 10.2 | – | – | 26.2 ± 1.21 | 25 ± 0.552 | 896.5 ± 2.67 | 179 ± 52.5 | 206 ± 15.3 | 25 ± 1.67 | 52.1 ± 3.1 | 521 ± 7.45 | 509.4 ± 2.09 | 31.4 ± 1.56 | 54.7 ± 13.8 | 20.3 ± 1.75 | 162.15 ± 0.134 | 388 ± 52.1 | 44.5 ± 1.46 | 25 ± 0.453 |
| AGAGGUAGUAGGUUGCAUAGUU | 1850 ± 54 | 331 ± 55.6 | 38.8 ± 3.2 | 85.7 ± 8.76 | 50.1 ± 3.32 | 230 ± 12.5 | 2902 ± 20.8 | 899.9 ± 8.8 | 735 ± 23.2 | 47.7 ± 4.8 | 181 ± 4.45 | 2590 ± 119 | 874 ± 10.7 | 170 ± 4.31 | 299 ± 23.1 | 491 ± 28 | 644 ± 79.1 | 1300 ± 14.4 | 274 ± 48.6 | 73.3 ± 1.94 |
| UGAGGUAGUAGGUUGUGUGGUU | 1280 ± 38.3 | 569 ± 20.9 | 84.7 ± 9.68 | 210 ± 41.3 | 131 ± 1.63 | 341 ± 41.5 | 1968 ± 10.4 | 1170 ± 58.7 | 643.6 ± 5.9 | 78.9 ± 4.14 | 291 ± 3.08 | 1439 ± 11.1 | 680.7 ± 1.67 | 287 ± 29.8 | 662 ± 122 | 453 ± 28.5 | 678.5 ± 0.919 | 1190 ± 18.7 | 329 ± 27.9 | 143.2 ± 0.375 |
| CAGUGCAAUGAUGAAAGGGCAU | 1130 ± 24.3 | 241 ± 7.52 | – | 33.1 ± 2.64 | 42.16 ± 0.219 | 126 ± 1.75 | 2185 ± 2.91 | 453 ± 34.9 | 882 ± 24.2 | 43.1 ± 3.73 | 294 ± 10.8 | 1310 ± 17.7 | 486 ± 53.7 | 135 ± 1.71 | 104 ± 15.9 | 107 ± 6.4 | 199 ± 29.6 | 1440 ± 198 | 194 ± 28.6 | 68.1 ± 3.97 |
| UAGCUUAUCAGACUGAUGUUGA | 308 ± 16.9 | 94.4 ± 48.7 | – | – | – | – | 1190 ± 28.1 | 44 ± 10.4 | 54.02 ± 0.29 | 20.3 ± 0.262 | 79.6 ± 1.76 | 26.4 ± 2.09 | 234 ± 5.59 | – | – | – | 26.5 ± 5.48 | 463 ± 19.2 | – | – |
